In PubChem BioAssay (NCATS):
Several values for one entry are separate records, joined by “and”; a condition that tells them apart may be missing. Identical values can stand only once. Records with an inconclusive call do not appear. Activity calls are given as the source filed them. Unless noted, calls come from the whole dose curve.

How the values were obtained:
[1] = target: Bile acid receptor (Homo sapiens) (UniProt Q96RI1); experiment: qHTS assay for small molecule agonists of farnesoid X receptor signaling (AID 588527); details: HEK293T FXR-UAS-bla, beta-lactamase ratio, 16 h; activation: stronger effect = higher value;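 note: 0% = vehicle basal and 100% = reference agonist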
Chain of Bile acid receptor (Homo sapiens) (Q96RI1 whole entry, looked up): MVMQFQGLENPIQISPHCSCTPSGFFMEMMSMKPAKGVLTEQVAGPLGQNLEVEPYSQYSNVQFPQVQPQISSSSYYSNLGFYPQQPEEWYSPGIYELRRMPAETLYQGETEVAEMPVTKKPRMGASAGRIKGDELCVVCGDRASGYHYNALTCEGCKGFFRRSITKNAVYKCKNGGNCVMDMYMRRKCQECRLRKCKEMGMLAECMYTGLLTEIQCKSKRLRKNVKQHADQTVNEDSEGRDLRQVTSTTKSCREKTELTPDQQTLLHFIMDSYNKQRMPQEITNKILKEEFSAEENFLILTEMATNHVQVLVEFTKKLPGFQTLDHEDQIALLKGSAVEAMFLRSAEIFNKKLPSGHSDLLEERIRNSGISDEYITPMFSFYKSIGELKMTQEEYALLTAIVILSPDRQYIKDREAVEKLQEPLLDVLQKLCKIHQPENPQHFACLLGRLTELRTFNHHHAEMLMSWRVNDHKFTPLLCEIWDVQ
Summary of the method: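 Quantitative HTS used FXR-UAS-bla HEK293T cells with 16 h compound incubation at 37 C. EC50 values came from concentration-response curves normalized to chenodeoxycholic acid.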

[2] = target: Peroxisome proliferator-activated receptor delta (Homo sapiens) (UniProt Q03181); experiment: qHTS assay for small molecule agonists of peroxisome proliferator-activated receptor delta signaling (AID 588534);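 note: 0% = DMSO basal wells and 100% = positive control agonist at 10 µM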
Chain of Peroxisome proliferator-activated receptor delta (Homo sapiens) (Q03181 whole entry, looked up): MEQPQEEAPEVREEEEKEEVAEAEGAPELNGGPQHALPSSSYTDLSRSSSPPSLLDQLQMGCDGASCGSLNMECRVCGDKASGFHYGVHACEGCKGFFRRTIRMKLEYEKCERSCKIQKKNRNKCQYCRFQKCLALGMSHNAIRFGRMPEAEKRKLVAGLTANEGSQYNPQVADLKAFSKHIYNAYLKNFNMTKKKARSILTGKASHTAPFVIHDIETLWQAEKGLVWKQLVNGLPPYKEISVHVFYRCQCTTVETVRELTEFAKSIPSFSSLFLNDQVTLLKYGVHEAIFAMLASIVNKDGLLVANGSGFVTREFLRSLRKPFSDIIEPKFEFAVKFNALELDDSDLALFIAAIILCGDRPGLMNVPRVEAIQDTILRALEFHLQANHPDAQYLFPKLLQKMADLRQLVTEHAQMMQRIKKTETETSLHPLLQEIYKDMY
Summary of the method: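 Cells carrying a PPAR-delta beta-lactamase reporter were treated with compounds for 18 h at 37 °C in agonist mode. CCF4 fluorescence was read after 2 h; EC50 and efficacy from Hill fits.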

[3] = qHTS for Inhibitors of the Functional Ribonucleoprotein Complex (vRNP) of Lassa (LASV) Arenavirus: LASV Primary Screen - GLuc reporter signal (AID 1347082; calls by dose curve; tested in HEK293 reporter line; note: % is set by controls: 0 for no effect and ±100 for the full control effect; nearly all actives have a fitted effect of over 60% in size)
[4] = qHTS for Inhibitors of the Functional Ribonucleoprotein Complex (vRNP) of Lassa (LASV) Arenavirus: Viability assay - alamar blue signal for LASV Primary Screen (AID 1347083; calls by dose curve; tested in HEK293 reporter line; note: % is set by controls: 0 for no effect and ±100 for the full control effect; nearly all actives have a fitted effect of over 80% in size)
[5] = qHTS for Inhibitors of the Functional Ribonucleoprotein Complex (vRNP) of Lymphocytic Choriomeningitis Arenaviruses (LCMV): Viability assay - alamar blue signal for LCMV Primary Screen (AID 1347085; calls by dose curve; tested in HEK293 reporter line; note: % is set by controls: 0 for no effect and ±100 for the full control effect; nearly all actives have a fitted effect of over 80% in size)
[6] = target: Nucleoprotein (Lymphocytic choriomeningitis virus (strain Armstrong)) (UniProt P09992); experiment: qHTS for Inhibitors of the Functional Ribonucleoprotein Complex (vRNP) of Lymphocytic Choriomeningitis Arenaviruses (LCMV): LCMV Primary Screen - GLuc reporter signal (AID 1347086); note: % is set by controls: 0 for no effect and ±100 for the full control effect; nearly all actives have a fitted effect of over 70% in size
Chain of Nucleoprotein (Lymphocytic choriomeningitis virus (strain Armstrong)) (P09992 whole entry, looked up): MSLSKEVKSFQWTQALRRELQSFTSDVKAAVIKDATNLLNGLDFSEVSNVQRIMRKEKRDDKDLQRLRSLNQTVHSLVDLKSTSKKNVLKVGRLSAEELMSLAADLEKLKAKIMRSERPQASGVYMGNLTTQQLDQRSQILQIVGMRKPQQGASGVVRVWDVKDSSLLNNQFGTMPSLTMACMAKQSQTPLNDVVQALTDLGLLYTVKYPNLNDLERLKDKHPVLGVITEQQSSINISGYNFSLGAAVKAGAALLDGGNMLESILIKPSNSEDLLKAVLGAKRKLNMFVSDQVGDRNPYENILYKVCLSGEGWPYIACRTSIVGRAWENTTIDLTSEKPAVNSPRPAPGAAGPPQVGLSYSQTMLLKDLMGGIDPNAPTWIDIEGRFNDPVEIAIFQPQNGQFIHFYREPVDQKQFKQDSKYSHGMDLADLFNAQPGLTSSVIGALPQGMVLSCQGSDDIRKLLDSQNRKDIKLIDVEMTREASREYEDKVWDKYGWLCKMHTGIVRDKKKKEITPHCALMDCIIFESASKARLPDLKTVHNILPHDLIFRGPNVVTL

[7] = qHTS profiling of the MIPE4 collection as inhibitors of Plasmodium falciparum (3D7) proliferation (AID 743344; call rule not given here;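 note: scaled between DMSO vehicle wells and 0.29 µM artemisinin as full inhibition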); details: P. falciparum 3D7 in erythrocytes, SYBR Green DNA fluorescence, 72 h; at 28.5 µM (top of the series) unless noted
Summary of the method: (§1)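 Erythrocytes infected with P. falciparum (0.3% parasitemia, 2.5% hematocrit) incubated with compounds 72 h at 37 C, 5% CO2. Lysis with saponin/Triton buffer containing SYBR Green I, overnight at room temperature in the dark; DNA fluorescence (485/535 nm) normalised to 0.29 uM artemisinin and DMSO.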

[8] = qHTS profiling of the MIPE4 collection as inhibitors of Plasmodium falciparum (DD2) proliferation (Rep 2) (AID 743346; call rule not given here); details: P. falciparum Dd2 in erythrocytes, SYBR Green DNA, 72 h; at 28.5 µM (top of the series) unless noted
Summary of the method: as §1

[9] = qHTS profiling of the MIPE4 collection as inhibitors of Plasmodium falciparum (HB3) proliferation (AID 743347; call rule not given here;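 note: plate controls were DMSO vehicle wells for no effect and artemisinin wells for full effect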); details: P. falciparum HB3 in erythrocytes, SYBR Green DNA, 72 h; at 28.5 µM (top of the series) unless noted
Summary of the method: as §1

[10] = target: Cytochrome P450 3A4 (Homo sapiens) (UniProt P08684); experiment: qHTS Assay for Inhibitors and Substrates of Cytochrome P450 3A4 (AID 884; active = well fitted curve in the direction sought with a large enough effect; an effect the other way counts as inactive or inconclusive; note: potency is the fitted concentration of half-maximal effect; nearly all actives have a fitted effect of over 50% in size)
Chain of Cytochrome P450 3A4 (Homo sapiens) (P08684 whole entry, looked up): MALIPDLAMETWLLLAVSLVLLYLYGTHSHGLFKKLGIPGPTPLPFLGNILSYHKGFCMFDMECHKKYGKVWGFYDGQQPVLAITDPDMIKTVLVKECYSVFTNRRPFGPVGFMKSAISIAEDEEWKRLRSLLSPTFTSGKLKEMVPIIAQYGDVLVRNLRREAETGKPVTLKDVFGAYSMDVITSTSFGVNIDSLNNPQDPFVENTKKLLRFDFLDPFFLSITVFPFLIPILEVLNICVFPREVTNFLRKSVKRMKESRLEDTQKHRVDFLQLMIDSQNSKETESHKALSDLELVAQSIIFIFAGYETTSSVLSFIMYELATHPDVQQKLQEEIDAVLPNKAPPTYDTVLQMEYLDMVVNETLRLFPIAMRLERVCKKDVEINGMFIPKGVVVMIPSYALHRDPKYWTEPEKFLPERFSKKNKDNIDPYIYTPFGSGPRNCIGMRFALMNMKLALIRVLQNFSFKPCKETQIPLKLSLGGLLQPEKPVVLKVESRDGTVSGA
Summary of the method: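 20 nM human CYP3A4 with 25 uM Luciferin-PPXE (at KM) in 200 mM KPO4, preincubated 10 min with compound; NADPH regeneration started a 60 min RT reaction. Luciferin detected by luminescence, normalized to 57 uM ketoconazole as full inhibition.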

[11] = target: Cytochrome P450 3A4 (Homo sapiens) (UniProt P08684); experiment: qHTS Assay for Activators of Cytochrome P450 3A4 (AID 885; active = well fitted curve in the direction sought with a large enough effect; an effect the other way counts as inactive or inconclusive; note: nearly all actives have a fitted effect of over 65% in size)
Summary of the method: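 Quantitative HTS format: compounds preincubated with 20nM human CYP3A4 and Luciferin-PPXE substrate at KM, reaction started by NADPH regeneration, stopped after 60 min, luciferase luminescence read 20 min later.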

[12] = qHTS assay for small molecule agonists of the antioxidant response element (ARE) signaling pathway (AID 651741; active = well fitted activation curve with a large enough effect in the signal ratio; the % refers to the signal ratio; note: % of control where 0% means no effect)
Summary of the method: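 CellSensor ARE-bla HepG2 cells (2,000/well) carrying ARE-driven beta-lactamase, exposed 16 h at 37 C. LiveBLAzer B/G FRET substrate added for 2 h at room temperature; fluorescence intensity read.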

CCCCCCC(=O)O
inactive: activation [1] -0.812% | Potency [2] | Potency [3] | Potency [4] | Potency [5] | Potency [6]

CC(=O)c1ccccn1
inactive: activation [1] -4.62% | Potency [2] | Potency [3] | Potency [4] | Potency [5] | Potency [6]

CCCCC(CC)C(=O)O (stereo not given)
inactive: Potency [2] | Potency [3] | Potency [4] | Potency [5] | Potency [6]

CNC1[C@H](O)C(O[C@@H]2C(O)C(O[C@H]3O[C@H]([C@@H](C)NC)CC[C@H]3N)[C@@H](N)C[C@H]2N)OC[C@]1(C)O (stereo not given in full)
93.1%: parasite growth, % of DMSO control [7]
inactive: Potency [3] | Potency [4] | Potency [5] | Potency [6]
111%: parasite growth, % of control (lower = inhibition) [8]

CCCCCCCCCCCCCCC
inactive: Potency [2] | Potency [3] | Potency [4] | Potency [5] | Potency [6]

CCCC/C=C\CCCCCCCCCC=O
inactive: activation [1] -2.92% | Potency [2] | Potency [3] | Potency [4] | Potency [5] | Potency [6]

CC=O
inactive: activation [1] -1.84% | Potency [2] | Potency [3] | Potency [4] | Potency [5] | Potency [6]

COc1ccc(OC)cc1
inactive: Potency [2] | Potency [3] | Potency [4] | Potency [5] | Potency [6]

CC(C)OC(=O)[C@H](C)N[P@](=O)(OC[C@H]1O[C@@H](n2ccc(=O)[nH]c2=O)[C@](C)(F)[C@H]1O)Oc1ccccc1
62.8%: parasite growth, % of DMSO control [7]
76.4%: growth, % of control [9]
78.3%: parasite growth, % of control (lower = inhibition) [8]
inactive: Potency [3] | Potency [4] | Potency [5] | Potency [6]

CC(=O)OCCC(C)C
inactive: Potency [2] | Potency [3] | Potency [4] | Potency [5] | Potency [6]

C=CCOC(=O)c1ccccc1C(=O)OCC=C
active: Potency [10] 5.01 µM
inactive: Potency [11] | activation [1] -3.26% and 2.9% | Potency [12] | Potency [3] | Potency [4] | Potency [5] | Potency [6]

CC(C)=CCCC(C)CCO (stereo not given)
inactive: Potency [2] | Potency [3] | Potency [4] | Potency [5] | Potency [6]

O=C(Nc1ccccc1)Nc1ccccc1
inactive: Potency [2] | Potency [3] | Potency [4] | Potency [5] | Potency [6]

C=CCCCCCCCCC=O
inactive: Potency [2] | Potency [3] | Potency [4] | Potency [5] | Potency [6]

CCCCCCCCCCCCCCCC
inactive: Potency [2] | Potency [3] | Potency [4] | Potency [5] | Potency [6]

C=CCCCCCCCCCCCC
inactive: Potency [2] | Potency [3] | Potency [4] | Potency [5] | Potency [6]

CCCCCCCCCC(C)=O
inactive: Potency [2] | Potency [3] | Potency [4] | Potency [5] | Potency [6]
